# mHTT-CaM PPI inh: disrupts binding of mutant huntingtin to calmodulin; P42858; AlphaScreen His-mHTT/GST-CaM binding, luminescence; inhibition, % at 15 µM; 190,000 compounds, 3.6% hits; AID 1671202;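 further: 0% = both proteins with DMSO and 100% = one protein alone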
# Pf apPOL inh: Pf-apPOL DNA polymerase inhibition | Recombinant Pf-apPOL, molecular beacon fluorescence, 1.5 h | 210,000 compounds, 0.25% hits | inhibition, % at 10 µM | AID 1794808
# * marks the source's active call; other numbers are inactive results; i = inactive; . = no result given; ! = a repeat was not active. Shown are actives, neighbours in structure and some others; about 3.6% of the full set was active somewhere. No stated cut-off is given here; in the data, active means inhibition above about 50%; inactive means the rest.
SMILES,mHTT-CaM PPI inh,Pf apPOL inh
Cc1oc(C(C)(C)C)cc1-c1cc(N)n(-c2cc(C(F)(F)F)cc(C(F)(F)F)c2)n1,.,-9.9
Cc1ccc(-c2n[nH]c3c2CN(C(=O)c2cccn2C)CC3)cc1,54.6*,-11.5
O=C(Nc1ccc([N+](=O)[O-])cc1Br)c1ccco1,4.6,2.4
O=C(Nc1cccc(Cl)c1)c1ccc(F)c(S(=O)(=O)N2CCOCC2)c1,2.0,-6.8
COc1ccc(Nc2ccc(OC)cc2)cc1,90.1*,-6.1
CC(C)(C)c1csc(-c2ccc(C=NOC(=O)c3ccccc3Cl)cc2)n1,.,-1.9
COc1ccc(-c2csc(=Nc3ccc(Cl)cc3)n2CCCO)cc1F,76.0*,0.4
O=C1C(=Cc2ccc3c(c2)OCO3)Oc2cc(OS(=O)(=O)c3ccccc3)ccc21,-6.5,4.2
CC(C)CNC(=O)C1CC(=O)N(c2ccc(OCC(=O)NCc3ccccc3)cc2)C1 (stereo not drawn),-11.7,-2.3
COc1cc(C2Oc3ccccc3C=C2[N+](=O)[O-])ccc1OCc1ccccc1 (stereo not drawn),37.0,-3.1
CCOc1cccc2c1OC(c1cccc(OC)c1)N1N=C(c3ccco3)CC21 (stereo not drawn),28.0,-19.7
COc1ncccc1CNC(=O)c1n[nH]c2ccccc12,-2.3,-3.5
N=c1c2c3c(sc2ncn1CCCn1ccnc1)CCCC3,3.1,7.6
CCn1cc2c3c(cccc31)CN(C(=O)c1ccc(F)cc1)CC2,29.6,-6.4
CCSc1ccccc1C(=O)Oc1coc(CSc2nccn2C)cc1=O,3.0,0.1
CCc1ccc(NS(=O)(=O)c2cc(Cl)ccc2OC)cc1,-8.3,-11.6
CCCn1cnnc1C1CCCN(C(=O)Cc2cccs2)C1 (stereo not drawn),-3.3,2.2
Cc1nc2ccc3nc(NC(=O)c4ccccc4Cl)sc3c2s1,72.0*!,-7.4
Cc1noc(C)c1C1CCCN1C(=O)c1cc(-c2ccc(F)cc2)no1 (stereo not drawn),-8.2,-2.6
Cc1ccc2c(c1)N/C(=C(/C=C(\Cl)[N+](=O)[O-])[N+](=O)[O-])O2,45.0,-3.6
O=C(NCc1cccs1)C1CCN(c2nc3cccnc3s2)CC1,-7.4,2.1
COc1cc(C2Nc3c(Cl)cccc3C3C=CCC32)cc(OC)c1OC (stereo not drawn),70.0*,-4.2
Cc1oc2c(CN3CCCCC3)c(O)ccc2c(=O)c1-c1ccccc1,-0.3,-1.0
CCN(Cc1ccccc1)Cc1ccccc1[N+](=O)[O-],-21.8,-7.5
Cc1ccc(N=Cc2cc3c(cc2[N+](=O)[O-])OCO3)cc1I,55.0*,-8.0
SMILES,mHTT-CaM PPI inh,Pf apPOL inh
c1ccc(C2C3=C(CCCC3)Nc3nc4ccccc4n32)cc1 (stereo not drawn),100.0*,0.3
COc1cc(C2C3=C(CC(C)(C)CC3=O)NC3=C2C(=O)c2ccccc23)cc(OC)c1OC (stereo not drawn),61.0*,-0.6
COc1cccc(C2C3CC(C(C)(C)C)CC=C3C(C#N)=C(N)C2(C#N)C#N)c1O (stereo not drawn),40.0,-1.4
Cc1cc(C)c(S(=O)(=O)Nc2ccc3oc(=O)sc3c2)cc1C,42.0,1.7
c1coc(CNc2ccc3c(c2)OCO3)c1,71.4*,1.8
NC1=NC(c2ccc(Cl)cc2)=CC(c2ccc(F)cc2)S1 (stereo not drawn),67.5*,.
O=C(c1ccc2c(c1)C1C=CCC1C(c1ccc([N+](=O)[O-])cc1)N2)N1CCOCC1 (stereo not drawn),70.0*,-12.0
O=C(CCS(=O)(=O)Cc1cccc(Cl)c1)N1CCOCC1,-5.0,-12.0
Cc1[nH]n2c(=O)cc(Cc3ccccc3)nc2c1-c1ccc(Cl)cc1,62.5*,-3.3
O=C(/C=C/c1ccc(-c2ccccc2[N+](=O)[O-])o1)c1cc2ccccc2o1,76.6*,11.4
O=C(Nc1nc(-c2ccc(Cl)cc2)cs1)c1cncc(Br)c1,53.4*,0.0
Cc1sc(-c2ccn[nH]2)cc1NC(=O)c1cccc(N(C)C)c1,86.9*,-2.0
COc1ccc(NC(c2cccnc2)c2ccc3cccnc3c2O)cc1 (stereo not drawn),99.0*,-2.6
CCC(CC)C(=O)N1CCc2c(c(C(=O)NCc3cccc(C)c3)nn2C)C1,20.9,-2.3
CCN(CC)c1ccc(C2Nc3ccc4ncccc4c3C3=C2C(=O)CC(C)(C)C3)cc1 (stereo not drawn),62.0*,-0.4
COc1ccc(C)cc1NC(=O)C1C2C=CC(C2)C1C(=O)O (stereo not drawn),1.4,-3.7
Cc1ccc(N2CCC(NC(=O)c3ccc(C(F)(F)F)cc3)C2=O)cc1 (stereo not drawn),-3.2,0.1
COc1cccc2cc(NC(=O)/C=C/c3cccc(Cl)c3Cl)c(=O)oc12,1.0,1.5
CC1CC(N(C(=O)c2ccccc2Cl)c2ccccc2)c2ccccc2N1 (stereo not drawn),98.0*,-3.2
COc1cccc(C2C3=C(CC(C)(C)CC3=O)Nc3nc(-c4cccc(Cl)c4)nn32)c1 (stereo not drawn),0.7,-1.5
CC(C)C(=O)NC1CCc2[nH]c3cc(Cl)cc(Cl)c3c2C1 (stereo not drawn),68.2*,-2.5
COc1ccccc1[C@@H]1C(c2cccc(Cl)c2)=NN(c2ccccc2)[C@H]1C(=O)N1CCOC1=O,-109.3,-4.8
Cc1cc2c(cc(C(=O)N3CCOCC3)n2CC2CCC2)s1,16.0,-7.6
Cc1ccc(NC(=O)CN(C)S(=O)(=O)c2ccc3[nH]c4c(c3c2)CCCC4)c(Cl)c1,42.9,-5.1
N#Cc1c(N=Cc2ccco2)sc2c1CCCC2,11.0,.
SMILES,mHTT-CaM PPI inh,Pf apPOL inh
CCCCC(=O)N1CCc2c(c(C(=O)NCc3cccc(C)c3)nn2C)C1,58.7*,1.6
COc1ccc(Br)cc1CN1C(=O)c2ccccc2C1C(=O)NCc1cccnc1 (stereo not drawn),5.0,2.3
Cc1ccc2c(c1)NC1(CCN(C(=O)c3ccccc3Br)CC1)c1cccn1-2,89.0*,-5.0
CCN(C)c1ccc(/C=C2/C(=O)N(c3ccc(Cl)c(Cl)c3)N=C2C)cc1,61.0*,-4.9
CCOc1ccc(CN2CCc3nc(Nc4ccccc4)ncc3C2)cc1OC,-6.4,-2.2
COc1ccc(NC(=O)CN2CCCCC2c2nc(-c3cccc(F)c3)no2)cc1 (stereo not drawn),3.0,-1.2
CCOc1ccc(N2C(=O)CC(N3CCN(Cc4ccc5c(c4)OCO5)CC3)C2=O)cc1 (stereo not drawn),5.0,-5.7
O=C1c2ccccc2C(=O)c2c1oc1c3c(ccc21)OCN(CCCn1ccnc1)C3,100.0*,6.2
CC[C@H](C)[C@@H](C(=O)OC)N(Cc1cn(Cc2ccccc2)nn1)S(=O)(=O)c1ccccc1Br,-3.3,-6.6
CC(C)N1CC=C2C(C#N)=C(N)C(C#N)(C#N)C(c3ccccc3F)C2C1 (stereo not drawn),7.0,-7.5
CC(=O)N1CCc2[nH]c3ccc(C(=O)N4CCCC4)cc3c2C1,61.3*,-0.5
Cc1nn(CN2CCCCC2)c(=S)s1,-3.8,.
O=S(=O)(Nc1cccnc1)c1ccc2[nH]c3c(c2c1)CCCCC3,34.6,-4.5
COc1ccc(C=Nc2ccc3c(c2)nc(C)n3C)cc1,6.0,69.0*
CCNC(=O)Cn1cccc1-c1nc(-c2ccc(C)cc2)cs1,-0.9,-6.2
Cc1ccc(S(=O)(=O)N2CCN(Cc3ccc4c(c3)OCO4)CC2)cc1[N+](=O)[O-],26.4,-4.6
CN(N=C(C#N)C(=O)C1CC1)c1ccc(Cl)cc1,.,1.7
Cc1cc2c(cc1C)NC(CC(=O)Nc1ccccc1C)C(=O)N2 (stereo not drawn),5.0,-2.3
O=C(Cc1ccccc1)Nc1ncc(S(=O)(=O)c2ccc([N+](=O)[O-])cc2)s1,0.6,-3.5

# Screens: PubChem, University of Kansas High Throughput Screening Laboratory
